# ChEMBL document CHEMBL3988442, “University of Dundee, Small-Polar-MMV Screening Library” (2021)
# Among all 48,000 compounds or so, about 13,000 (27%) showed an effect of 50% or more. The list shows a part of the results.
# Test system: Wolbachia pipientis
# Assay: Anti-Wolbachia Cell-Based Screen
# Type: functional
# Parameters: scale not given: in the data most compounds retested in dose-response had high values
# Details: 5 µM
row,SMILES,Percent Effect [%]
1,O=C(C[C@H]1[C@H]2CN(Cc3ccsc3)C[C@@H]12)N1CCCC1.O=C(O)C(F)(F)F,-30.77
2,CCCOc1ccc(CNC(=O)N2CCC(C(N)=O)C2)cc1 (stereo not drawn),0.5279
3,CCNc1ncc(C(=O)N(C)Cc2nc3ccccc3n2C)cn1,-2.006
4,O=C(CN1CCCS1(=O)=O)Nc1ccc(OC2CCCC2)cc1,-0.8772
5,COc1cccc(CCCNC(=O)N2CCC(O)(C(F)(F)F)C2)c1 (stereo not drawn),-22.68
6,CC(C)c1n[nH]c(C2CN(C(=O)Cn3ccccc3=O)CCO2)n1 (stereo not drawn),111.9
7,COc1cc(/C=C/c2ncc(C(=O)O)s2)cc(Cl)c1O,10.97
8,Cc1ccc(CNc2nc(O)cc(C3CC(=O)N(C)C3)n2)cc1 (stereo not drawn),96.21
9,CCCc1cc(C(=O)N2CCC3(CCCN(CCOC)C3=O)C2)cs1 (stereo not drawn),13.33
10,COC(=O)c1ccccc1NC(=O)c1c(C)cn(C)c1CC(=O)O,101.4
11,CS(=O)(=O)N1CC2(CCN(CC3CCCCC3)C2)Cc2ccccc21 (stereo not drawn),112.5
12,CS(=O)(=O)c1cccc(S(=O)(=O)NC(=O)c2cscn2)c1,-9.351
13,O=C(NCC1CC1)[C@@H]1CCO[C@@H]2CCN(Cc3ccco3)C[C@H]21.O=C(O)C(F)(F)F,-5.269
14,CN(C)C(=O)c1cccn1-c1ccc2c(c1)OCCO2,99.12
15,CCS(=O)(=O)N1Cc2nccn2CC(CN2CCCC2)C1 (stereo not drawn),-0.1339
16,Cn1nnnc1SCC1COc2ccccc2O1 (stereo not drawn),100.3
17,O=C(NCCc1nc(C2CC2)no1)[C@H]1CNC[C@H](C(=O)N2CCCC2)C1,183.5
18,CN1CCOC(CNC(=O)Cc2ccccc2F)C1 (stereo not drawn),-10.58
19,c1ccc2c(c1)OCCC2NCc1ccc(N2CCOCC2)cc1 (stereo not drawn),6.608
20,Cc1cccn2cc(CN3CCCC(c4ccn[nH]4)C3)nc12 (stereo not drawn),3.062
21,Cn1cccc1C(=O)N1CCC(c2nnc(Cn3ccnc3)n2C)CC1,89.43
22,CN(CC1(O)CCN(c2ccnc3ccncc23)CC1)C(=O)CCN,110.4
23,Cc1ccc(C(=O)NC(CN2CCCC2=O)c2ccccc2)c(=O)[nH]1 (stereo not drawn),-15.69
24,COc1cccc(OCC2CCCN(C(=O)CCCn3cccn3)C2)c1 (stereo not drawn),-37.97
25,CCOc1ccc(NC(=O)N2CCOC(C(N)=O)C2)cc1Cl (stereo not drawn),142.8
26,CNc1nc2c(s1)C(=O)CN(C(=O)NCc1ccccc1)C2,-1.017

row,SMILES,Percent Effect [%]
1,Cc1cc(C(N)=O)ccc1NC(=O)c1nc(N2CCCC2)ncc1Cl,-12.29
2,CN1CCN(Cc2cn3c(n2)CN(Cc2ccccn2)CC3)CC1,100
3,CN(C)Cc1cc(=O)n2c(n1)CN(C(=O)c1ccc[nH]1)CCC2.O=C(O)C(F)(F)F,95.26
4,NCc1cnn(-c2ccccc2C(=O)NCCCn2ccnc2)c1,-6.38
5,N#Cc1ccc(F)c(CSCCN2CCOCC2)c1,-32.26
6,O=C(c1ccc(-n2ccnc2)cc1)N1CCCC(n2ccnc2)C1 (stereo not drawn),120.2
7,CCc1n[nH]c(C2CN(Cc3nc(C4CC4)no3)CCO2)n1 (stereo not drawn),14.51
8,CCCNC(=O)CCc1ccnc2ccccc12,-4.736
9,CC(CCN1CCC(n2cc(CCO)nn2)CC1)c1ccccc1 (stereo not drawn),92.59
10,Cc1cccc(NC(=O)N2CCN(Cc3nnc(C(C)C)o3)CC2)c1,-19.75
11,CCOCCn1c(=O)[nH]c2cc(C(=O)N(C)Cc3cnn(C)c3)ccc21,6.487
12,N[C@@H]1CC[C@@H](NC(=O)c2ccccc2OC(F)(F)C(F)F)C1,3.993
13,COc1cccc(CN2CC(O)CN(C(=O)C3CC3)CC2=O)c1OC (stereo not drawn),103.4
14,O=C(NCC(Cc1cccc(F)c1)N1CCCC1=O)c1ccccc1 (stereo not drawn),-3.129
15,Cn1nccc1-c1ccc2nc(C3CCN(CCO)CC3)nn2c1.O=C(O)C(F)(F)F,-15.06
16,COCC1COCCC12CCN(S(=O)(=O)c1ccc(C)cc1)CC2 (stereo not drawn),101.4
17,Cc1ccc(CNC(=O)CN2CCN(CC(O)c3ccco3)CC2)cc1.Cl.Cl (stereo not drawn),0.6703
18,Cc1cnc(N2C[C@@H]3CN(Cc4ccco4)CCC[C@]3(C(=O)O)C2)nc1.O=C(O)C(F)(F)F,5.679
19,CCN1CCN(C(=O)CCc2c(C)noc2Cl)CC1,3.416
20,CC(=O)Nn1c(C)cc(CN2CCC(C(=O)N3CCCC3)CC2)c1C,13.77
21,CS(=O)(=O)CC1CCCN(C(=O)Cn2cccc(C(F)(F)F)c2=O)C1 (stereo not drawn),2.203
22,Cc1ccc(S(=O)(=O)N2CCN(CCCO)CC2)s1,107
23,Cc1ccc(C(=O)NC(C)CN2CCCC2=O)c(=O)[nH]1 (stereo not drawn),-26.01
24,CCN1CCN(C(=O)NCc2cccc(-c3cnn(C)c3)c2)CC1,-0.06636
25,CSCc1ccc(CNCCN2CCOCC2)o1,-4.251
26,Cc1csc(CNC(=O)NCC(O)c2cccc(Cl)c2)n1 (stereo not drawn),-23.66

row,SMILES,Percent Effect [%]
1,Cc1cnc(C(=O)N2C[C@H]3CC[C@@H]2CN(S(=O)(=O)N(C)C)C3)cn1,-4.38
2,O=C(Nc1ccccc1F)NC1(CO)CCOCC1,2.484
3,COc1cccc(N2CCC(CNC(=O)N(C)Cc3ccco3)C2)c1 (stereo not drawn),-2.761
4,O=C(Cn1cc(C(=O)O)ccc1=O)Nc1ccc(F)cc1Cl,-4.302
5,CCc1cnc(CN(C(C)=O)C2CCN(CC(=O)N3CCCC3)C2)o1 (stereo not drawn),113.8
6,CCN(CC)Cc1ccc(C(=O)NC2CCc3ccccc32)o1 (stereo not drawn),-6.624
7,O=C(Nc1ccccc1-c1cccs1)N1CCOCC1,-11.7
8,O=C(Nc1c(N2CCCC2)cccc1N1CCCC1)c1ccccn1,-1.766
9,CCS(=O)(=O)N1CCCC(c2nccn2Cc2ccccn2)C1 (stereo not drawn),-4.348
10,CSCC(C)NCc1ccc2[nH]c(C)c(C)c2c1 (stereo not drawn),7.257
11,CCNC(=O)C1(Cc2cc(-c3ccc(C)cc3)no2)CCCN(C)C1 (stereo not drawn),151.7
12,Cc1noc([C@@H]2C[C@@H]3CCN(c4nnc(C)s4)C[C@H]3O2)n1.O=C(O)C(F)(F)F,122.4
13,Cc1cccc(C(=O)N2CCCN(CCc3scnc3C)CC2)c1,-3.968
14,COCCN1C(=O)[C@]2(CC[C@@H]3CN(S(=O)(=O)CC(C)C)C[C@@H]32)N=C1C,-14.47
15,CCC(NC(=O)c1nn(C)cc1C(=O)O)c1ccc(C)cc1 (stereo not drawn),104.3
16,CC(C)c1ncncc1C(=O)N1CCN(Cc2ccccn2)CC1,108.4
17,Cc1ccc(-c2nc(CNCC3CN(C)CCO3)co2)cc1 (stereo not drawn),108.3
18,Cc1cn2c(n1)CCC(NC(=O)c1nc(C)ncc1Cl)C2 (stereo not drawn),-6.875
19,CCc1noc(CNCC2CCCN2c2cccnn2)n1 (stereo not drawn),129.4
20,CC(C)(C)C(O)CN1CCN(C(=O)c2cccc3ncccc23)CC1 (stereo not drawn),5.5
21,CCCSCC(=O)N1CCC2(CC1)CC(c1ccccc1)CN(C)C2 (stereo not drawn),-4.07
22,O=C(NC1CCCC1)c1nc2c(o1)CN(C(=O)CO)C2,-3.342
23,CSC1(CNC(=O)NC(C)c2ccc(F)cc2)CCOCC1 (stereo not drawn),-5.884
24,O=C(NCC1CC1)C1CCC2(CCN(C(=O)c3cccnc3)CC2)O1.O=C(O)C(F)(F)F (stereo not drawn),93.2
25,CN1CCCC2(CCN(Cc3cncn3C3CCCCC3)C2)C1=O (stereo not drawn),-0.6007
26,Cn1cc(CN2CCc3ncnc(N4CCOCC4)c3CC2)cn1.O=C(O)C(F)(F)F.O=C(O)C(F)(F)F.O=C(O)C(F)(F)F,-9.324

row,SMILES,Percent Effect [%]
1,COc1ccc(F)cc1CN1CCCn2nc(CNS(C)(=O)=O)cc2C1,6.854
2,Cc1cc(C2CCCN2Cc2ccc(S(=O)(=O)N(C)C)o2)on1 (stereo not drawn),125.1
3,Cc1ccsc1CN(CCN(C)C)C(=O)c1cc2ccccc2[nH]1,-9.122
4,CC1c2ncc(CN3CCN(C)CC3)n2CCN1Cc1ccc(F)cc1.O=C(O)C(F)(F)F.O=C(O)C(F)(F)F.O=C(O)C(F)(F)F (stereo not drawn),94.11
5,Cc1ccc(C)c2c(O)cc(CN3CCC(c4nncn4C)CC3)nc12,4.156
6,CC(C)c1nn(C)c(N(C)C)c1CNCc1ccc2c(c1)OCO2,-1.149
7,Nc1nc2c(c(N3CCCC3)n1)CCN(Cc1ccccn1)CC2,7.613
8,COCC1CCN(C(=O)c2cccc(S(=O)(=O)NC3CCCC3)c2)C1 (stereo not drawn),8.028
9,CNC(=O)NC(=O)CCSc1ccccc1C,-14.48
10,CC(=O)c1ccc(N2CCC3(CCC(=O)N(C4CC4)C3)CC2)nc1,5.2
11,CC(C)NC(=O)COc1nc(C(C)(C)C)no1,-1.58
12,c1ccc2c(Cc3nnc([C@H]4CCNC4)o3)c[nH]c2c1,-7.413
13,COCC(C)N(C)C(=O)c1ccc2nncn2c1 (stereo not drawn),2.79
14,O=C(c1ccco1)N1CC[C@@H](N2CCOCC2)[C@@H]1Cc1ccccc1,-19.81
15,CC(C)c1nc2n(n1)CC(NCc1nc(-c3cccnc3)no1)CC2 (stereo not drawn),-4.778
16,Nc1nc(N)c2c(n1)OC1(CCN(C(=O)CC3CCCCN3)CC1)C2 (stereo not drawn),102.3
17,CNC(=O)N1CC[C@@H]2CN(Cc3cccc(Cl)c3)S(=O)(=O)[C@@H]2CC1,-6.007
18,CCNC(=O)NC[C@H]1COCc2nc3cc(C)ccc3n21,-20.29
19,COC(=O)c1ccc(CNC(=O)Nc2ccc(=O)n(C)c2)cc1,12.29
20,CC(=O)N1Cc2ccccc2CC1C(=O)Nc1cc(C)ccn1 (stereo not drawn),-13.21
21,CN1CC(c2ccccc2)CC2(CCN(Cc3ncc[nH]3)CC2)C1 (stereo not drawn),-21.2
22,CN1CCCN(CCCNC2CCc3cc4c(cc32)OCCO4)CC1 (stereo not drawn),-2.164
23,CS(=O)(=O)N1CCC(NC(=O)COc2ccc(Br)cc2Cl)CC1,124.9
24,CCC(=O)N1CCCN(Cn2nc(C)c(Br)c2C)CC1,116.5
25,CC(C)[C@@H]1CN(CCOc2ccc(Cl)cc2)C[C@H]1NS(C)(=O)=O,1.84
